This note sets out measurements from the OligoGym collection.
Also: reference of the scale not given here.

In one test the target is NPC1L1. The experiment in a line: pooled miR-30 sensor sort-seq; sequence = guide strand. The following applies: shRNA.
The sequence TTGGAGAGTGTCATGAGGCTTC returned a sensor-assay potency score (higher = more potent) of -0.0939.
On the same count and under the same terms, as for TTGGAGTCCACCATCACTCGGC, the figure is 0.203; as for TTGGGGTCCACCATCTTGCTTT, -0.775; as for TTGTTGGGCAAGAAGTTGCTGA, -0.757.
Sequence TTGTCAGCTGTGGAGACTCGGG showed a sensor-assay potency score (higher = more potent) of -1.23.
Regarding TTGGTGATCGACAGACTCGCTT, the sensor-assay potency score (higher = more potent) was 0.12.
The same measure, in the same setting: then TTGTGTAAGGCTCACTCTGGGC, with -1.01; and TTGTGATAGGCCATGAACCTGG, with -0.611.
The same measure, in the same setting: then TTGATAGAACCTTCAAAGCTGT, with -0.451; and TTGATCTCGTCTTCCAGAGAGC, with -1.19.
Consider TTATGGAACTGCTCCACCGAGG, for which the sensor-assay potency score (higher = more potent) is -0.788.
The same measure, in the same setting: then TAAAACACATTGGTGATCGTGT, with 0.009.

The target in another test is NPEPL1. Described as above. Conditions: shRNA.
With TTGTCTTTGAAACCCTGCTTGA, the sensor-assay potency score (higher = more potent) is -0.575.
With TTGCAAGCATAGGACACGCCAT, the sensor-assay potency score (higher = more potent) was -0.766.
Same read-out and setting: as for TCGCAGACCATCACAATGCAGC, the figure is -1.2; as for TCGCTCACCAGCATGCACCGGT, -0.443; as for TTCATGTCCGCCACAGCTGAGG, -1.03.
Same read-out and setting: then TTGATTTCCACCGTCTTCCCTG, with -0.0975; and TTCGCTAAGCACTGCAATGTGG, with -0.589.
In turn, TAGAGGGGACAGCTGTCCGTGG displayed a sensor-assay potency score (higher = more potent) of -0.837.
On to TCGGTGTTCATCTCATTGCAGG, for which the sensor-assay potency score (higher = more potent) is -1.16.

A further test has as its target NPR1. The test is described as above. The following applies: shRNA.
In the case of TTGTCCAGGATGTTGCTGCTGT, the sensor-assay potency score (higher = more potent) was -0.0226.
On to TTGTAGTTCAGTACAACCCTGA, for which the sensor-assay potency score (higher = more potent) stood at 0.392.
Same read-out and setting: then TAGACTCCATTCTTGAGGCTGT, with 0.414; and TTCGGTTCCACATCCGCTGAGT, with 0.0187.
TATAATATGCTGTCTTGGCAAA gave a sensor-assay potency score (higher = more potent) of -1.35.
The sequence ATACTCGTCCTTGACACCGAAG registered a sensor-assay potency score (higher = more potent) of -1.26.
The sequence TTCCTGTATATGAAGAAGGAGA had a sensor-assay potency score (higher = more potent) of -1.29.
TTTCGTGTCAGCTCAATGCGTT displayed a sensor-assay potency score (higher = more potent) of 0.0994.
On the same count and under the same terms, as for TTCTCCAGCTGCATCTTCCTGT, the figure is -0.0836; as for TCATTGGTGAGTGAGTACCGGA, -1.01; as for TTAGACTCCATTCTTGAGGCTG, 0.316.

In the next test the target is NPSR1. The description is as above. Conditions: shRNA.
Turning to TTTTAATCCAAATAGTTCGGAT, the sensor-assay potency score (higher = more potent) was -0.423.
Consider TTCTTCTTTCTCCTCCATGTGG, for which the sensor-assay potency score (higher = more potent) is -0.829.
In turn, TTGGACAGTGTCCTCTTCCCAA gave a sensor-assay potency score (higher = more potent) of -1.13.
TAGCGCAGCCTCCTGGAGCTGA returned a sensor-assay potency score (higher = more potent) of -0.612.
For TTTGCCTTTGAGATGAGTCCTC, the sensor-assay potency score (higher = more potent) came out at 0.0754.
Sequence TGAATCGCCAATTAATATCTGT gave a sensor-assay potency score (higher = more potent) of -0.0374.
TACCCTTCCAGTTCTCTCGTTG gave a sensor-assay potency score (higher = more potent) of 0.107.
